# Measured values as given in PubChem BioAssay AID485341 (National Center for Advancing Translational Sciences (NCATS), 2010).
# About 1,700 (0.52%) of roughly 330,000 compounds were called active. Calls come from the whole dose curve; as a rule, active = well fitted inhibition curve with a large enough effect; inconclusive = small, poorly fitted or top-dose-only effect; inactive = no such curve, though single readings can be large or run the other way. Shown is part of a subset that was picked to be rich in actives.
# Target: Beta-lactamase (Escherichia coli (strain K12)) (UniProt P00811)
# Test: qHTS Inhibitors of AmpC Beta-Lactamase (assay without detergent); note: nearly all actives have a fitted effect of over 20% in size
# Conditions: AmpC nitrocefin hydrolysis, absorbance 480 nm, 0.0001% Triton; series mostly up to 57.1 µM; activity change, negative = inhibition: at the top concentration
# Description: NIH Molecular Libraries Probe Production Network [MLPCN] NIH Chemical Genomics Center [NCGC] Assay Provider: Professor Brian Shoichet, UCSF Assay Overview: This aggregation profiling approach exploits the sensitivity of aggregate formation to detergent. Inhibition of b-lactamase is measured in the presence and absence of 0.01% Triton X-100. This particular assay had the prescence of 0.01% Triton X-100. See Pubchem assay "Promiscuous and Specific Inhibitors of AmpC Beta-Lactamase (assay without detergent)" for related screen. Compounds that inhibit only in the absence of detergent are considered likely promiscuous aggregators. A screen of 1,030 compounds was performed in Brian Shoichet's lab in 96-well format. AmpC activity was measured by following the absorbance at 480 nm. Nitrocefin is a chromogenic substrate: while nitrocefin is yellow (lmax 390 nm), the product of its hydrolysis is red (lmax 486 nm, 17,000 M-1). AmpC beta lactamase was provided by Shoichet Lab, UCSF.
# Buffer: 20 mM phosphate buffer, pH 7.0 Triton X-100: No Detergent screen: 0.0001%, Detergent screen: 0.01%. Reagents/Controls: Buffer in columns 3 and 4 as negative control (no enzyme). 5.3 nM AmpC in columns 1, 2, 5-48. Titration of UCSF compound 9 control (from 10 mM, then 1:2) pin-transferred to column 2. Column 1 is neutral (100% activity). Assay Steps: Six uL of reagents were dispensed to 1536-well Greiner black clear bottom plates. Compounds and controls (23 nL) were transferred via Kalypsys PinTool. The plates were incubated for 15 min at room temperature, and then 2 uL of 800 uM solution of nitrocefin was added to start the reaction. The plates were immediately transferred to and read every 20 seconds for 4 min on ViewLux (Perkin-Elmer) High-throughput CCD imager using 480 nm absorbance protocol. During dispense, reagent bottles were kept submerged into 4 deg C water bath. Keywords: NIH Roadmap, MLSCN, MLI, MLSMR, qHTS, NCGC, AmpC Beta-Lactamase, Aggregation
# Potency is the fitted concentration of half-maximal effect.
# Chain of Beta-lactamase (Escherichia coli (strain K12)) (P00811 whole entry, looked up): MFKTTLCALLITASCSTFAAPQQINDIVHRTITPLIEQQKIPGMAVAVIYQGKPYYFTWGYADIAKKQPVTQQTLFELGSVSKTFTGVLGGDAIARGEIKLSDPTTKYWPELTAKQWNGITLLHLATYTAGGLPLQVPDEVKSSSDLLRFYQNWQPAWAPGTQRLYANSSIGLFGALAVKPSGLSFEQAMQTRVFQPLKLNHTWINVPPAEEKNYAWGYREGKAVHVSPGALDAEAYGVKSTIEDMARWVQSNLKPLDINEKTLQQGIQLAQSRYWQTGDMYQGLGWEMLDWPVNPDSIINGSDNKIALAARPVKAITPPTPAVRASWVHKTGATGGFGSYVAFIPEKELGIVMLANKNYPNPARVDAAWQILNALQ
Structure (SMILES),"activity change, negative = inhibition",Potency
COc1cccc(-c2coc3cc4oc(=O)c(CC(=O)O)c(C)c4cc23)c1,-22.6% (inactive),
O=C(COC(=O)c1ccc(NS(=O)(=O)c2cccs2)cc1O)Nc1ccc(F)cc1,,14.1 µM (active)
COc1cccc(NC(=O)CCc2nnc3ccc(N4CCC(C)CC4)nn23)c1,125% (inactive),
C=CCn1c(SCCOc2ccc(OC)cc2)nnc1C(NC(=O)c1ccc(OC)cc1)C(C)C (stereo not given),3.24% (inactive),
CC(=O)N/C(=C/c1ccc(OC(F)F)cc1)C(=O)O,-19.8% (inactive),
COc1ccc(N(CC(=O)Nc2cccc3ccccc23)S(C)(=O)=O)c(OC)c1,33.5% (inactive),
C=CCNC(=O)COc1coc(CN2CCN(Cc3ccccc3)CC2)cc1=O,48.1% (inactive),
C=CCNC(=O)c1sc(SC)cc1-c1ccc(Cl)cc1,,1 µM (active)
O=C(COC(=O)c1ccc(O)cc1O)NNC(=O)c1cccs1,-14.2% (inactive),
O=C1/C(=C\c2ccccc2Cl)SC(=S)N1CCC(=O)N1CCCc2ccccc21,-9.24% (inactive),
CCc1ccccc1NC(=O)CSc1nnc([C@@H](NC(=O)OC(C)(C)C)C(C)CC)o1 (stereo not given in full),-2.18% (inactive),
COc1ccc(OCCCC(=O)Nc2cccc(S(=O)(=O)N3CCCCCC3)c2)cc1,-8.29% (inactive),
CCc1ccc(NC(=O)COC(=O)c2cccs2)cc1,-24.7% (inactive),
CN(C)/C=C(/C(=O)c1ccccc1)S(=O)(=O)c1ccc(Cl)cc1,-33.1% (inactive),
O=C(CN1C(=O)/C(=C\c2ccccc2F)SC1=S)Nc1nc2ccccc2s1,-33.9% (inactive),
COc1ccccc1NC(=O)[C@H](COCc1ccccc1)NC(=O)OC(C)(C)C,0.197% (inactive),
Cc1cccc(N2C(=O)CC(SC(N)=Nc3ccccc3)C2=O)c1 (stereo not given),-10.7% (inactive),
CCN1CCN(CC(=O)c2cc(OC)c(OC)c(OC)c2)CC1,-9.84% (inactive),
CN(CC(=O)NCC(c1ccccc1)N1CCCC1)S(=O)(=O)c1ccc(Cl)cc1 (stereo not given),96.8% (inactive),
O=C(CC(NS(=O)(=O)c1ccc(Cl)cc1)c1ccco1)NC1CCCC1 (stereo not given),-46.4% (inactive),
O=C(O)CCCN1C(=O)C2C3c4ccccc4C(c4ccccc43)[C@@H]2C1=O (stereo not given in full),-5.32% (inactive),
O=C(CCCN1C(=O)/C(=C/c2cccs2)SC1=S)Nc1ccc(O)cc1,-43.8% (inactive),
COc1ccc(Cn2c(=S)[nH]c3cc(C(=O)NCCCN4CCOCC4)ccc3c2=O)cc1,35.1% (inactive),
COc1cc(CO)ccc1OCC(=O)Nc1cccc2ccccc12,,14.1 µM (active)
COC(=O)c1ccccc1SC1CC(=O)N(c2cccc(C)c2)C1=O (stereo not given),,7.08 µM (active)

Structure (SMILES),"activity change, negative = inhibition",Potency
O=c1c2ccccc2[nH]c(=S)n1CCN1CCC(=C(c2ccc(F)cc2)c2ccc(F)cc2)CC1,,3.16 µM (active)
C[C@@H](NC(=O)OC(C)(C)C)c1nnc(S(=O)(=O)Cc2ccccc2)o1,,10 µM (active)
O=C(CCCN1C(=O)/C(=C\c2ccco2)SC1=S)Nc1cccc2ccccc12,,11.2 µM (active)
CN(C)/C=C(/C(=O)c1ccc(Cl)cc1)S(=O)(=O)c1ccccc1,-15.6% (inactive),
CCC(c1nnc(SCC(=O)NNC(=O)c2ccccc2)n1Cc1ccccc1)N(C)C (stereo not given),1.21% (inactive),
COc1cc(NC(=S)NNC(=O)CC(C)C)c(OC)cc1Cl,-27% (inactive),
COc1ccccc1NC(=O)COc1ccc(C(=O)OCC(=O)N(C(C)C)C(C)C)cc1OC,108% (inactive),
CC(C)c1ccc(N(C(=O)c2ccco2)C(C(=O)NC2CCCC2)c2cccnc2)cc1 (stereo not given),30.8% (inactive),
COc1cc(Cl)c(S(=O)(=O)N2CCN(Cc3ccc4c(c3)OCO4)CC2)cc1Cl,3.51% (inactive),
CN(C)/C=C(/C(=O)c1ccc(F)cc1)S(=O)(=O)c1ccc(F)cc1,,12.6 µM (active)
CCc1ccc(Oc2nc([N+](=O)[O-])nn2C)cc1,-10.1% (inactive),
CCN=C1S/C(=C\c2cc(Br)ccc2OCC(=O)OCC)C(=O)N1CC,3.25% (inactive),
COc1ccc(/C=C2/SC(=O)N(CCCCCC(=O)Nc3ccccc3C(=O)O)C2=S)cc1,-28.7% (inactive),
Cc1ccccc1CN1CCNC(=O)C1CC(=O)NCCC1=CCCCC1 (stereo not given),99.3% (inactive),
CSc1sc(C(=O)NNC(=O)c2ccc(Cl)cc2)c2c1C=CCC2,-47% (inactive),
COC(=O)c1cc(C(=O)OC)cc(N2C(=O)CC(N3CCN(c4ccccc4)CC3)C2=O)c1 (stereo not given),11.2% (inactive),
CCCCn1c(=S)[nH]c2ccccc2c1=O,-26.7% (inactive),
C=CCNC(=O)c1csc(-c2ccccc2)n1,-25.3% (inactive),
COc1cccc(NC(=O)COc2cccnc2[N+](=O)[O-])c1,-40.6% (inactive),
Cn1c(Cc2csc(N)n2)nnc1SC/C=C/c1ccccc1,-22.6% (inactive),
COc1ccc(CCN2C(=O)N(c3ccc(OC)cc3)C(=O)C2CC(=O)Nc2ccc(OC)cc2)cc1 (stereo not given),-11.7% (inactive),
O=C1CC(=O)N(Cc2ccccc2)C(=O)N1CCCCCCN1C(=O)CC(=O)N(Cc2ccccc2)C1=O,,7.08 µM (active)
Cc1c(NC(=O)CN2C(=O)C(=O)N(Cc3ccccc3)C2=O)c(=O)n(-c2ccccc2)n1C,-15.6% (inactive),
O=C(CCCN1C(=O)/C(=C\c2ccccc2)SC1=S)Nc1ccccc1O,,11.2 µM (active)
COc1ccccc1CNC(=O)COC(=O)CNS(=O)(=O)c1ccc(NC(C)=O)cc1,-14.1% (inactive),
